An excerpt weighted towards active compounds, which were near 4% of everything screened.
RecA intein inh – Mtb RecA intein splicing inhibitors, primary screen, biochemical, fluorescence, HTS | AID 2221, 2009 | 290,000 tested, 0.75% active | inhibition, % (test concentration not listed) | cell-free RecA intein splicing; in the data active = inhibition above about 30%;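 note: 0% = vehicle wells and 100% = reference inhibitor control wells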
Rv3671c protease – Rv3671c serine protease inhibitors, primary screen, biochemical, fluorescence polarization, M. tuberculosis H37Rv; 320,000 tested, 0.048% active; AID 2606, 2010; P9WHR9; inhibition, % at 5.96 µM; in the data active = inhibition above about 38%;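 note: extracellular domain of Rv3671c used as enzyme; 0% = enzyme with DMSO and 100% = no enzyme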
UGM FP inh – M. tuberculosis UGM enzyme inhibitors, primary screen, biochemical, fluorescence polarization, single point | AID 504406, 2011 | 320,000 tested, 0.06% active | UDP-galactopyranose mutase (Mycobacterium tuberculosis (strain ATCC 25618 / H37Rv)), … | inhibition, % at 10 µM | purified UGM, fluorescence polarization probe displacement; in the data active = inhibition above about 10%, passing the limit was not always enough
GDH-TPI inh – GDH-TPI coupling enzyme inhibitors, primary screen, artefact control for M. tuberculosis FBA inhibitor project, biochemical, absorbance, full deck; 360,000 tested, 1.2% active; GDH-TPI coupled enzyme counterscreen, NADH absorbance; inhibition, % at 4.8 µM; AID 588335, 2011; in the data active = inhibition above about 30%;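 note: 0% = DMSO wells and 100% = wells lacking the enzyme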
Mtb FBA inh – Mtb FBA enzyme inhibitors, primary screen, biochemical, fluorescence, strain H37Rv; Fructose-bisphosphate aldolase (Mycobacterium tuberculosis (strain ATCC 25618 / H37Rv)), …; purified M. tuberculosis FBA, fluorescence read-out; inhibition, % at 1 µM; 360,000 tested, 2.3% active; AID 588726, 2011; in the data active = inhibition above about 27%;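 note: 0% = vehicle and 100% = reference inhibitor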
Target sequence (P9WQA3 whole entry, looked up): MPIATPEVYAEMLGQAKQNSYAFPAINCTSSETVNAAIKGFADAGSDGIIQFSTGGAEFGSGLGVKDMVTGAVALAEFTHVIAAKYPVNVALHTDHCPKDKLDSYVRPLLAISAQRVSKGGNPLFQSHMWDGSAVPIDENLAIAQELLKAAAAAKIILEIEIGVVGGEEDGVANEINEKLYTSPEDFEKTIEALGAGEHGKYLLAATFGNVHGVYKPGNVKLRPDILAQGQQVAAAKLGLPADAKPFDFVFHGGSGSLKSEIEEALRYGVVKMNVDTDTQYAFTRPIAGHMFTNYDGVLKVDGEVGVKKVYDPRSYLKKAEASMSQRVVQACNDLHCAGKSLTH
Mtb bLac sens – beta-lactam sensitization of Mtb H37Rv, H37Rv; M. tuberculosis H37Rv growth with meropenem, percent inhibition; inhibition, % at 25 µM; 330,000 tested, 0.27% active; AID 434955, 2010; call rule not given here;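 note: growth measured after seven days incubation then overnight dye step; 0% = bacteria only wells and 100% = bacteria with antibiotic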
The depositor's hits bear a star; ? = inconclusive; . = no result shown; + = active, no number.

SMILES	RecA intein inh	Rv3671c protease	UGM FP inh	GDH-TPI inh	Mtb FBA inh	Mtb bLac sens
COCCCNC(=O)c1ccc2c3c(onc13)-c1ccccc1C2=O	37*	-78	1	2	-1	-6
O=c1c2c(-c3ccccc3)csc2ncn1/N=C/c1c2ccccc2cc2ccccc12	0	-28	2	13	2	.
COc1ccccc1-c1nc(C#N)c(N2CCN(c3ccccc3)CC2)o1	12	-2	3	3	6	-12
O=C1C=C(Nc2ccc(O)cc2)CC(c2ccco2)C1 (stereo not drawn)	-3	9	-2	14	-2	1
Cc1ccc(S(=O)(=O)C(C#N)c2nc3ccccc3nc2N2CCCC2)cc1 (stereo not drawn)	-10	-15	8	11	128*	1
COc1cc(C(=O)N/N=C/c2sccc2C)cc(OC)c1OC	7	.	.	24	0	.
CCCc1nc2ccccc2c(=O)n1/N=C/c1ccc(O)cc1	-3	-10	-1	35*	-2	-5
Cc1ccc(OCC(=O)Nc2ccc(NC(=O)c3ccccc3)cc2)cc1C	2	-17	0	-4	-1	-2
CCCNC(=O)c1c[nH]c2ccc(S(=O)(=O)N(C)c3ccc(OCC)cc3)cc2c1=O	3	-10	1	.	.	99
O=c1cnnc(N/N=C/c2ccc3c(c2)OCO3)[nH]1	-4	3	0	44*	2	0
O=C(N/N=C/c1ccc(Br)s1)c1c[nH]c2ccccc12	1	-10	2	40*	0	?
CCO[C@H]1OC(C(=O)O)=C[C@@H](c2cn(C(C)=O)c3ccccc23)[C@@H]1CCCO	-1	0	-1	-1	-1	-5
COc1cc(C(=O)N/N=C/c2sc(=O)n(-c3ccccc3)c2Cl)cc(OC)c1OC	-1	1	1	46*	-4	1
Cc1c(C#N)c(NC(=O)CCl)n(Cc2ccccc2)c1C	44*	9	-3	-5	3	64
CCOc1ccc(CN(C)CC(=O)Nc2cccc3ccccc23)cc1OC	14	-1	0	-4	2	13
COc1cc2cnc(-c3ccccc3)c(-c3cc(OC)c(OC)c(OC)c3)c2cc1OC	.	-12	2	0	1	62
Cc1sc2nc(C)n(/N=C/c3ccc(O)cc3)c(=O)c2c1C	2	-2	0	40*	-3	-1
Cc1ccccc1N=C/C=C1\N(C)c2ccccc2C1(C)C	-3	-25	-1	35*	2	7
O=C(CCCCCCCCC(=O)N/N=C/c1ccco1)N/N=C/c1ccco1	0	0	-3	9	0	0
Cc1cn(CC(C)C)c(=O)n(-c2ccccc2)c1=O	.	.	.	-5	-3	.
CCCCN(S(=O)(=O)c1ccccc1)S(=O)(=O)c1ccccc1	10	0	-2	-4	-4	4
Cc1cccc2c(C(=O)O)cc(-c3cccnc3)nc12	-2	-12	2	4	6	-4
CN(C)c1ccc(-c2cccc3nccn23)cc1	.	.	.	20	+	.
CC(=NNc1nc2ccccc2s1)c1ccncn1	.	.	.	34*	-4	.
CCN(CC)CCNC(=O)CSc1c2c(nc3cc(Cl)ccc13)CCCC2	35*	-10	2	14	-2	1
SMILES	RecA intein inh	Rv3671c protease	UGM FP inh	GDH-TPI inh	Mtb FBA inh	Mtb bLac sens
CCCCN1C2=C(C(=O)CCC2)C(c2ccc(Cl)c(Cl)c2)C2=C1c1ccccc1C2=O (stereo not drawn)	1	-7	-2	-11	-14	5
CCCOc1ccc2c(C)c(CC(=O)OC)c(=O)oc2c1	-4	8	-2	24	121*	-3
CC(=O)Nc1ccc(-c2nc3ccccc3c(=O)o2)cc1	-3	-4	-2	4	0	44
COc1c2ccccc2nc2ccccc12	-185	3	0	11	143*	4
CC1CN(C(=O)c2cc3c(=O)n4ccccc4nc3n2C)CC(C)O1 (stereo not drawn)	-235	-8	-2	26	+	4
CC1=NN(c2ccccc2)C(=O)/C1=C\c1cn(C)c2ccccc12	39*	11	1	2	-21	7
COCCCNc1oc(-c2ccccc2Cl)nc1C#N	-1	6	0	16	8	2
COc1ccc(-c2ccc(C#N)c(OC)n2)cc1	5	6	1	18	+	0
O=C1NC2(CCCC2)Oc2ccccc21	0	-1	-1	6	2	8
COc1ccc(C(=O)Cn2cnc3ccccc3c2=O)c(OC)c1	-2	.	1	6	-1	-1
O=C(NN=Cc1ccc(O)c(O)c1)c1ccccc1	.	.	.	.	7	.
C/C(=N\Nc1ccc(S(N)(=O)=O)cc1[N+](=O)[O-])c1ccco1	0	12	-1	41*	-6	-2
CCOc1cccc(C(=O)Nc2nnc(-c3ccco3)s2)c1	.	-13	-4	37*	12	-9
CSc1cccc(NC(=O)COc2ccccc2C)c1	2	-17	4	7	-1	-7
CCOC(=O)CSc1n[nH]c(NC(=O)CC)n1	3	-8	-4	-7	3	-4
CN(C)c1ccc(C=Nc2ccccc2C(N)=O)cc1	.	-12	4	38*	6	-4
O=C1NC(=O)[C@@H]2C3c4ccccc4C=CN3[C@H](C(=O)c3cccs3)[C@H]12 (stereo partly drawn)	1	-2	1	.	.	5
Cn1nc(C(=O)N2CCN(S(=O)(=O)c3ccccc3)CC2)c2ccccc2c1=O	-2	-3	5	-1	107*	0
CCn1cc(C(=O)NCCC(C)C)c(=O)c2cc(F)c(N3CCN(C(=O)c4ccco4)CC3)cc21	-10	-12	3	-3	15	54
O=Cc1cccc(OCc2cccc3ccccc23)c1	15	-6	-6	7	3	?
Oc1ccc(/C=N\Nc2nncc(-c3ccccc3)n2)cc1	-13	7	0	40*	-2	58
